From PubChem
VDR inhibitor: vitamin D3 receptor (human) inhibition. 400,000 tested, 0.93% active. VDR-SRC2-3 peptide fluorescence polarization, 2 h. P11473. AID 504847. Potency, µM, without a hit: max response, negative = inhibition, actives largely listed as inhibitors; also: potency is read from the fitted curve at half-maximal effect; % is scaled to controls: 0 for no effect and ±100 for the full control effect
Target sequence (P11473 whole entry, looked up): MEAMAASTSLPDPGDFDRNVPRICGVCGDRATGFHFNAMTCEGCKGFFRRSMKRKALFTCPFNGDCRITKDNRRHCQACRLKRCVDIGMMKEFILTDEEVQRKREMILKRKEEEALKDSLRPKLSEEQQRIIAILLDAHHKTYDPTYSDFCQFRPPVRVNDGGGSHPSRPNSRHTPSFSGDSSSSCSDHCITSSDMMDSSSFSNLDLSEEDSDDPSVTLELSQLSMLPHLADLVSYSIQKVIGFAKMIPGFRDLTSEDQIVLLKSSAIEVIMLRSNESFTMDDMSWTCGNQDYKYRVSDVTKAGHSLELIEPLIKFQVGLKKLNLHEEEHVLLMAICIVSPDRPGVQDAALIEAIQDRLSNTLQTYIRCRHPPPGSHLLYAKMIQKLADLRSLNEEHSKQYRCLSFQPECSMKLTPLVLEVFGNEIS
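Inhibition of the VDR/SRC2-3 peptide interaction is quantified by fluorescence polarization. Compounds (23 nl, pintool) incubate with the reagents for 2 hours at ambient room temperature.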
Vif-A3G inh: inhibitors of Vif-APOBEC3G interaction; AID 602310; Q9HC16; Potency, µM (highest dose often 46.1 µM), inactives show top-dose activity, negative = active, hits mostly inhibitors; HeLa A3G-eYFP + Vif (tagged APOBEC3G with the HIV-1 protein that degrades it), YFP fluorescence, overnight; 410,000 tested, 0.076% active; also: potency is read from the fitted curve at half-maximal effect; % is scaled to controls: 0 for no effect and ±100 for the full control effect; nearly all actives have a fitted effect of over 60% in size
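HeLa cells stably expressing Vif and C-terminally eYFP-tagged A3G, seeded overnight at 37 deg C, then exposed to compound by pintool overnight at 37 deg C. Rise in yellow fluorescence (Ex 488/Em 500-530, Acumen) marks blocked Vif-driven A3G degradation.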
PLK1 PBD inh: inhibitors of human PLK1 polo-box domain binding. Potency, µM, for inactives: max response, negative = inhibition, actives largely listed as inhibitors. Plk1 PBD binding of FITC phosphopeptide, fluorescence polarization. AID 720504. 360,000 tested, 2.8% active. P53350; also: potency is read from the fitted curve at half-maximal effect; series mostly up to about 57 µM; % is scaled to controls: 0 for no effect and ±100 for the full control effect; nearly all actives have a fitted effect of over 65% in size
TSHR antag: antagonists of human thyroid stimulating hormone receptor; P16473; TSHR-expressing cells, TSH-stimulated cAMP HTRF, 2 h; stronger effect = lower value; activity change, negative = inhibition, % at 11.5 µM; 330,000 tested, 0.2% active; AID 504810;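 active = activity change below a set negative limit, meaning inhibition stronger than a set level, cut at about -70% in these data; inconclusive = activity change between two set negative limits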; also: % is scaled to controls: 0 for no effect and ±100 for the full control effect
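Freshly harvested TSHR cells receive pin-tooled compound, then EC80 TSH at 4nM final. After 2 hours at 37 deg C, antibody in lysis buffer and cAMP-d2 are added; 30 minutes at ambient temperature precede the HTRF read.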
Vif-APOBEC3F blk: Vif-A3F binding inhibition | 390,000 tested, 0.2% active | HeLa A3F-eYFP + Vif (tagged APOBEC3F with the HIV-1 protein that degrades it), YFP fluorescence increase | Potency, µM (doses to about 46.1 µM), without a hit: at the highest dose activity, negative = active; also: potency is read from the fitted curve at half-maximal effect; % of control where 0% means no effect; nearly all actives have a fitted effect of over 65% in size
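HeLa cells stably expressing Vif plus C-terminally eYFP-tagged A3F were seeded, incubated overnight at 37 deg C, dosed with compound, incubated overnight again at 37 deg C. Yellow fluorescence (Ex 488/Em 500-530) reported blocked Vif-mediated A3F-eYFP degradation.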
* marks the source's active call; other numbers are inactive results; i = inactive; ? = inconclusive; . = no result shown. A selection: hits, their analogues and other compounds. The true share with any hit is near 3.1%. Unless noted, calls follow the shape of the dose curve; as a rule, active = well fitted curve in the direction sought with a large enough effect; inconclusive = small, poorly fitted or top-dose-only effect, or another doubt; inactive = no such curve, though single readings can be large; an effect the other way counts as inactive or inconclusive.

SMILES | VDR inhibitor | Vif-A3G inh | PLK1 PBD inh | TSHR antag | Vif-APOBEC3F blk
Cc1ccc(C)c(NS(=O)(=O)c2ccc(NC(=O)CSc3ccc(Cl)cc3)cc2)c1 | -14.0% | 2.3% | 23.8µM* | 3.0 | 0.3%
Cc1ccsc1-c1nc(CSCC(=O)N2CCN(c3ccccc3)CC2)c(C)o1 | -6.8% | 1.3% | -11.5% | -70.7* | 2.9%
Cc1nc(SCC(=O)NCc2ccc3c(c2)OCO3)nc(C)c1C | -4.9% | -0.6% | -11.0% | 7.1 | -4.4%
COC(=O)Oc1ccc(/C=N/NC(=O)CN(c2ccccc2Br)S(C)(=O)=O)cc1OC | -11.1% | -3.5% | -1.7% | -8.7 | 10.7%
CC(=O)N1C(=O)C2(C(C#N)=C(N)Oc3n[nH]c(-c4ccccn4)c32)c2ccccc21 (stereo not drawn) | -14.9% | -8.6% | 23.8µM* | 9.7 | 8.7%
O=C(NCc1ccccc1)c1ccc(Cn2c(=O)c3cccn3c3cccnc32)cc1 | 3.1% | -6.1% | . | . | 1.8%
CCCN1C(=O)c2ccccc2NC1c1ccc(Cl)cc1 (stereo not drawn) | -2.2% | 3.9% | 1.8% | 1.8 | -8.8%
Cc1ccc(NCN2C(=O)C3C4C=CC(C4)C3C2=O)cc1 (stereo not drawn) | ? | 0.3% | 3.36µM* | -1.8 | -0.5%
CCOC(=O)c1c(N)sn(-c2ccccc2C)c1=S | 35.5µM* | 0.3% | 5.32µM* | -12.8 | 5.7%
CC(C)C(NS(=O)(=O)c1ccc2c(c1)OCCCO2)C(=O)O (stereo not drawn) | 44.7µM* | 1.8% | 23.8µM* | 3.3 | -14.7%
CC1=C(C(=O)Nc2ccccc2)C(c2ccc(C)cc2)N=C(Nc2nc3ccccc3o2)N1 (stereo not drawn) | -0.7% | ? | -12.5% | 2.6 | 10µM*
CC(C)(C)OC(=O)N1CCCC1C(=O)NC1COC2CC(n3cc(F)c(=O)[nH]c3=O)OC12 (stereo not drawn) | -13.7% | -0.9% | . | . | .
CCOC(=O)/C(=N\Nc1ccc(Cl)cc1)Sc1nnc(-c2ccc(OC)cc2)n1C | -9.6% | -0.7% | -5.8% | 8.3 | -1.9%
O=S1(=O)CCO[C@H]2CCCC[C@@H]2N1Cc1ccccc1 | . | 0.9% | . | . | .
CCOC(=O)C(CS)NCCN[C@@H](CS)C(=O)OCC (stereo partly drawn) | 28.2µM* | . | . | . | .
Cn1nc([N+](=O)[O-])nc1Sc1cccc2cccnc12 | -19.3% | -3.3% | 16.8µM* | 6.2 | -7.6%
O=S(=O)(c1ccc(C(F)(F)F)cc1)N1CCN(c2nc(-c3cccs3)nc3ccccc23)CC1 | 6.5% | . | . | . | .
CCn1c2ccccc2c2cc(NC(=O)c3ccc(=O)oc3)ccc21 | 9.2% | -22.2% | ? | 4.8 | 11.2µM*
CCCCNc1cc(=O)n(C)c(=O)n1C | 9.8% | 0.8% | -4.1% | 4.1 | -5.6%
COc1ccc(Cl)cc1C(=O)NNC(=O)C1COc2ccccc2O1 (stereo not drawn) | -21.6% | -0.5% | 23.8µM* | 1.4 | 1.4%
CC1=CC2C(C)(C)CC(=O)C[C@]2(C)CC1COc1ccc2c(c1)CC(=O)C=C2 (stereo partly drawn) | -19.5% | . | . | . | .
Cc1ccccc1Nc1nc(-c2ccccc2)c(C(=O)Nc2cccnc2)s1 | -12.0% | -8.3% | 29.9µM* | -20.1 | 2.3%
CCN(CC)c1ccc(NC(=O)COc2ccccc2C)cc1S(=O)(=O)Nc1ccccc1OC | ? | 0.7% | 5.32µM* | -10.4 | 6.4%
S=C(NNC(=S)Nc1ccccc1)Nc1ccccc1 | 70.8µM* | 7.7% | ? | -1.1 | -19.0%
O=C(NCCc1ccc(Cl)cc1)c1ccc(CS(=O)Cc2cccc(Cl)c2)o1 (stereo not drawn) | 1.6% | 5.4% | . | . | 2.0%
SMILES | VDR inhibitor | Vif-A3G inh | PLK1 PBD inh | TSHR antag | Vif-APOBEC3F blk
CCSc1nccc(-c2nn(-c3ccc(C)cc3)ccc2=O)n1 | 5.4% | ? | -8.9% | -5.6 | -4.1%
CC(C)CNC(=O)C(=O)NCCCN1CCOCC1 | -13.3% | -0.1% | 21.2µM* | -2.1 | -5.5%
Cc1c(Cc2ccc3c(c2)OCO3)sc(NC(=O)c2ccc3ccccc3c2)c1C(N)=O | -19.2% | ? | 13.4µM* | 7.5 | -15.9%
Cc1ccccc1NC(=O)Nc1ccccc1C(N)=O | -24.7% | 3.4% | 26.7µM* | -5.0 | 0.5%
CC(C)S(=O)(=O)N1CCN(c2nc(-c3cccs3)nc3ccccc23)CC1 | -0.1% | . | . | . | .
CC(C)CCOc1ccc(Cn2c(=O)sc3ccccc32)cc1 | 4.4% | -1.0% | . | . | -4.6%
N#C/C(=N\Nc1ccc(S(=O)(=O)N2CCCCCC2)cc1)C(N)=S | ? | 4.3% | 15µM* | -47.6 | -2.2%
c1csc(C2=Nn3c(nnc3-c3ccncc3)SC2)c1 | -28.1% | 6.9% | 26.7µM* | 0.3 | -3.2%
COc1ccc(CN(Cc2ccccc2)C(=O)Nc2ccccc2)cc1COc1ccc(NC(C)=O)cc1 | -16.3% | . | . | . | .
COc1cc(/C=c2\[nH]c(=O)/c(=C/c3cc(OC)c(OC)c(OC)c3)[nH]c2=O)cc(OC)c1OC | . | 2.3% | . | . | .
O=C(Nc1ccc(F)cc1)N1CCc2ccccc2C1 | -14.7% | -0.4% | 21.2µM* | 10.9 | -10.0%
CC(C)[C@H](NC(=O)[C@H](CC(=O)O)NC(=O)CNC(=O)[C@@H](N)CCCN=C(N)N)C(=O)O | 3.6% | . | . | . | .
CCOc1ccccc1CNS(=O)(=O)c1ccc2c(c1)oc(=O)n2C | -6.6% | 0.2% | 26.7µM* | -5.9 | -11.2%
CCCC[C@@H]1CCCO[C@@](C(=O)NCCOC)(C(F)(F)F)C1 | -8.9% | -1.6% | . | . | .
O=C(NCc1ccccn1)C(F)(F)C(F)(F)C(=O)NCc1ccccn1 | -5.0% | -7.6% | -1.4% | 3.4 | 7.9%
O=C(CCN1CCOCC1)Nc1ccc2c(c1)CCC2 | 3.9% | -1.2% | 1.7% | 5.1 | 8.1%
CC[n+]1c(/C=C2/C=C(C)CC(C)(C)C2)sc2ccc(OC)cc21 | ? | ? | 21.2µM* | 15.5 | .
O=C1c2c(O)cc(O)cc2O[C@H](c2ccc(O)c(O)c2)C1O (stereo partly drawn) | -9.5% | . | . | . | .
CNc1ccc(-c2nc3ccccc3s2)cc1 | 11.2µM* | . | . | . | .
CN(C)c1ccc(C=c2c3ccccc3n3c2cc(-c2ccc(Cl)cc2)[n+]3C)cc1 | -14.3% | -19.4% | 29.9µM* | . | ?
CC(=O)Nc1ccc2nc(NC(=O)c3ccco3)sc2c1 | -22.8% | -3.1% | -11.0% | -10.8 | -2.4%
COc1ccc2c(c1-c1c3c(cc(Br)c1OC)CCCC3)CCCC2 | -1.4% | . | . | . | .
